Reference: PMC5540273 (PLoS ONE, 2017)

Legend:
Conditions in all cases: concentration: 1 μM, replicates: in singlicate; n = 1
[1] = tested on: STK16
[2] = tested on: STK33
[3] = tested on: STK35
[4] = tested on: STK36
[5] = tested on: STK39
[6] = tested on: SYK
[7] = tested on: SgK110
[8] = tested on: T1, TAK1
T1 construct: gene MAP3K7

[9] = tested on: TAOK1
[10] = tested on: TAOK2
[11] = tested on: TAOK3
[12] = tested on: TBK1
[13] = tested on: TEC
[14] = tested on: TESK1
[15] = tested on: TGFBR2
[16] = tested on: TIE1
[17] = tested on: T2, TIE2
T2 construct: gene TEK

[18] = tested on: TLK1
[19] = tested on: TLK2
[20] = tested on: TGFBR1
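Further: KINOMEscan kinase panel screen.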

Row | SMILES | %Inh [1] [%] | %Inh [2] [%] | %Inh [3] [%] | %Inh [4] [%] | %Inh [5] [%] | %Inh [6] [%] | %Inh [7] [%] | %Inh [8] [%] | %Inh [9] [%] | %Inh [10] [%] | %Inh [11] [%] | %Inh [12] [%] | %Inh [13] [%] | %Inh [14] [%] | %Inh [15] [%] | %Inh [16] [%] | %Inh [17] [%] | %Inh [18] [%] | %Inh [19] [%] | %Inh [20] [%]
1 | COc1ccc2nc(-c3cccc(C)n3)nc(Nc3ccncc3)c2c1 [GSK204919] | 1 | 0 | 5 | 0 | 7 | 10 | 2 | 0 | 0 | 0 | 0 | 3 | 8 | 26 | 10 | 9 | 0 | 0 | 0 | –
2 | COc1ccccc1-c1ccc2c(NC(=O)C3CC3)n[nH]c2n1 [SB-711239] | 28 | 20 | 0 | 6 | 18 | 20 | 14 | 0 | 0 | 0 | 0 | 26 | 0 | 8 | 1 | 6 | 11 | 0 | 2 | 14
3 | Fc1cc(Cl)ccc1Nc1ccnc2cc(-c3ccc(CN4CCCCC4)o3)ccc12 [GW560116] | 1 | 0 | 0 | 0 | 0 | 0 | 0 | 0 | 0 | 0 | 0 | 14 | 5 | 19 | 0 | 0 | 0 | 0 | 0 | 0
4 | CS(=O)(=O)c1ccc(-c2nc3n(c2-c2ccncc2)CCC3)cc1 [SKF-105942] | 96.8 | 0 | 0 | 0 | 0 | 11 | 0 | 0 | 0 | 0 | 0 | 27 | 7 | 1 | 0 | 8 | 0 | 0 | 0 | 15
5 | CCn1c(-c2ccccn2)nc2cnccc21 [SB-736398] | 0 | 0 | 1 | 0 | 31 | 0 | 15 | 0 | 0 | 33 | 0 | 0 | 0 | 0 | 10 | 0 | 0 | 0 | 0 | 21
6 | C[C@@H]1CCCCN1c1cc(-c2ccc3c(N)n[nH]c3c2)nc(N)n1 [GSK2258759] | 19 | 0 | 0 | 0 | 0 | 10 | 0 | 0 | 0 | 0 | 0 | 24 | 0 | 0 | 0 | 0 | 0 | 23 | 4 | –
7 | COc1cccc(NC(=O)NC2CCN(c3ccnc(Nc4ccc(F)cc4)n3)C2)c1 (stereo not shown) [GSK1379721] | 16 | 0 | 0 | 0 | 9 | 0 | 0 | 0 | 0 | 0 | 2 | 16 | 0 | 32 | 0 | 0 | 0 | 6 | 4 | 15
8 | Cc1cccc(-c2nc(Nc3cccc(C(N)=O)c3)c3ccccc3n2)n1 [GW876019] | 0 | 29 | 0 | 0 | 0 | 14 | 41 | 0 | 0 | 30 | 0 | 40 | 2 | 0 | 15 | 0 | 41 | 0 | 4 | –
9 | Cc1cccc(-c2nc(Nc3ccncc3)c3ccccc3n2)n1 [GW855857] | 7 | 2 | 0 | 5 | 0 | 14 | 0 | 0 | 0 | 17 | 0 | 41 | 10 | 14 | 95.7 | 20 | 27 | 0 | 0 | –
10 | O=C(Nc1n[nH]c2nc(-c3nccs3)c(Br)cc12)C1CC1 [SB-742251] | 61 | 0 | 0 | 1 | 21 | 0 | 4 | 0 | 0 | 0 | 0 | 0 | 14 | 36 | 0 | 0 | 8 | 0 | 0 | 15
11 | Cc1cccc(-c2nc(Nc3ccc4[nH]ncc4c3)c3ccccc3n2)n1 [GW857175] | 17 | 0 | 0 | 15 | 14 | 5 | 0 | 0 | 33 | 9 | 19 | 35 | 3 | 5 | 0 | 17 | 49 | 23 | 0 | –
12 | Nc1ncnc2[nH]c(-c3ccccc3)nc12 [AH5015] | 0 | 0 | 0 | 4 | 0 | 10 | 0 | 0 | 7 | 0 | 9 | 10 | 28 | 30 | 9 | 38 | 0 | 0 | 0 | 10
13 | O=C(Nc1n[nH]c2cc(-c3cccc(F)c3F)ccc12)C1CC1 [SB-733894] | 12 | 0 | 0 | 9 | 0 | 0 | 17 | 48 | 23 | 0 | 16 | 18 | 4 | 8 | 14 | 0 | 17 | 0 | 5 | 1
14 | CN1C(=O)C(Nc2ccc(Cl)c(C(=O)O)c2)=C(c2ccc(Cl)cc2)C1=O [SB-404290] | 0 | 0 | 4 | 0 | 0 | 28 | 0 | 0 | 11 | 5 | 19 | 27 | 0 | 0 | 0 | 0 | 14 | 0 | 0 | 0
15 | O=C(Nc1ccc2c(c1)OCO2)NC1CCN(c2ccnc(Nc3ccc(F)cc3)n2)C1 (stereo not shown) [GSK1379724] | 30 | 0 | 0 | 0 | 10 | 16 | 14 | 0 | 0 | 0 | 0 | 0 | 7 | 32 | 0 | 0 | 0 | 0 | 0 | 28
